The source of these data is PubChem BioAssay (NCI).

About 83,000 compounds went through this panel and 20% of them were active in at least one assay; those are over-represented in the sample as a whole.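 Treatment: one concentration, 48 hours, 96-well format. Scoring: percent growth, with anything below 10 considered active.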 Unmarked numbers belong to inactive results. Activity calls are given as the source filed them.

Test systems include NCI-H23 lung; NCI-H226 lung; NCI-H322M lung; HOP-62 NSCLC; NCI-H460 lung; HOP-92 NSCLC; NCI-H522 lung; A549/ATCC NSCLC; 786-0 renal; COLO 205 colon.
What all share (assay): NCI-60 one-dose screen, 48 h (100 = growth as untreated, 0 = no growth, -100 = all killed)
Details in all cases: 10 µM unless noted

Take `O=C(/C=C/c1cccc(O)c1)c1cccc(-n2cc(-c3ccc4ccccc4c3)[nH]c2=O)c1`: the growth is 28.2% in the test with NCI-H23 lung; 88.9% in the test with NCI-H226 lung; 4.64% (active) with NCI-H322M lung; -20.9% (active) in the test with HOP-62 NSCLC; -9.23% (active) with NCI-H460 lung; 42.6% in the test on HOP-92 NSCLC. In addition, the growth with NCI-H522 lung is 75.9%; in the test with A549/ATCC NSCLC, 61.8%; with 786-0 renal, -87.9% (active); in the test with COLO 205 colon it was -8.8% (active).
In the case of `CCOC(=O)c1csc(NC(=O)COc2cccc(/C=C3\Oc4cc(OC)ccc4C3=O)c2)n1`, the growth in the test with NCI-H23 lung was 90.7%; in the test with NCI-H226 lung, 89.5%; with NCI-H322M lung it was 99.7%; in the test with HOP-62 NSCLC, 125%; in the test on NCI-H460 lung it was 107%; in the test with HOP-92 NSCLC it was 62.6%. For the same compound, the growth with NCI-H522 lung is 49.8%; with A549/ATCC NSCLC, 94%; with 786-0 renal, 110%; with COLO 205 colon it was 110%.
On to `Fc1cnc(NC2CC2)nc1-c1cnc2ccc(N3CCOCC3)cn12`, for which the growth in the test with NCI-H23 lung was -7.34% (active); with NCI-H226 lung it was 0.213% (active); in the test on NCI-H322M lung, 4.31% (active); in the test with HOP-62 NSCLC, 9.8% (active); with NCI-H460 lung it was 4.3% (active); with HOP-92 NSCLC, 1.51% (active). The growth with NCI-H522 lung is -18.5% (active); in the test on A549/ATCC NSCLC, 3.21% (active); in the test on 786-0 renal, 11.2%; in the test with COLO 205 colon, -22.1% (active).
In the case of `C=C(C)[C@@H]1CC[C@]2(C(=O)NC3CCCCC3)CC[C@]3(C)[C@H](CC[C@@H]4[C@@]5(C)CCCNC(C)(C)[C@@H]5CC[C@]43C)[C@@H]12`, the growth with NCI-H23 lung was 76.7%; with NCI-H226 lung, 63%; with NCI-H322M lung, 65.7%; with HOP-62 NSCLC, 80.4%; in the test with NCI-H460 lung, -56.5% (active); in the test on HOP-92 NSCLC, 62.3%. Moreover, the growth in the test on NCI-H522 lung is 60%; in the test with A549/ATCC NSCLC, 41.2%; with 786-0 renal, 62.7%; with COLO 205 colon it was -63.1% (active).
Consider `COc1ccc(-c2nc(SCCC(C)C)nc(N/N=C\c3ccccc3O)c2C#N)cc1`, for which the growth in the test with NCI-H23 lung was 83.2%; with NCI-H226 lung, 84.4%; in the test on NCI-H322M lung it was 82.7%; in the test with HOP-62 NSCLC it was 92.5%; in the test with NCI-H460 lung, 59.1%; in the test with HOP-92 NSCLC, 88.4%. The growth in the test with NCI-H522 lung is 84.6%; with A549/ATCC NSCLC it was 78.2%; in the test on 786-0 renal it was 88.9%; in the test on COLO 205 colon, 96.4%.
Consider `c1coc(-c2c3ccc(=[N+]4CCCCC4)cc-3oc3cc(N4CCCCC4)ccc23)c1`, for which the growth with NCI-H23 lung is -84.6% (active); with NCI-H226 lung it was -86.1% (active); in the test on NCI-H322M lung, -85.1% (active); with HOP-62 NSCLC, -81.1% (active); with NCI-H460 lung, -71.5% (active); in the test with HOP-92 NSCLC, -68.1% (active). The growth in the test on NCI-H522 lung is -86.4% (active); with A549/ATCC NSCLC, -57.9% (active); in the test with 786-0 renal, -93.2% (active); with COLO 205 colon, -70.1% (active).
Regarding `Cc1cc(=O)oc2c1ccc1oc(C#N)c(C)c12`, the growth is 97.9% in the test with NCI-H23 lung; 107% in the test on NCI-H226 lung; 98.9% with NCI-H322M lung; 103% in the test with HOP-62 NSCLC; 108% with NCI-H460 lung; 82% in the test with HOP-92 NSCLC. Besides, the growth with NCI-H522 lung was 102%; in the test on A549/ATCC NSCLC it was 99.8%; in the test on 786-0 renal, 84.9%; in the test on COLO 205 colon it was 121%.
On to `COc1ccc(-c2nc(SC(C)C)nc(NNC(N)=S)c2C#N)cc1`, for which the growth in the test with NCI-H23 lung is 69.7%; in the test with NCI-H226 lung, 86.4%; in the test on NCI-H322M lung, 91.3%; in the test with HOP-62 NSCLC it was 63.7%; in the test with NCI-H460 lung it was 22.4%; with HOP-92 NSCLC it was 41.2%. Also, the growth is 12.8% in the test with NCI-H522 lung, 49.2% in the test on A549/ATCC NSCLC, 85% in the test with 786-0 renal and 99.9% in the test on COLO 205 colon.
As to `COC(=O)[C@]12CC[C@@H](C)[C@H](C)[C@@H]1C1=CC[C@@H]3[C@@]4(C)C(C=O)=C[C@@](C)(COC(=O)c5ccco5)[C@@H]4C(=O)C[C@@]3(C)[C@]1(C)CC2`, the growth with NCI-H23 lung was 26.3%; in the test with NCI-H226 lung, 22.5%; in the test on NCI-H322M lung it was 69.6%; in the test on HOP-62 NSCLC it was 31.6%; in the test on NCI-H460 lung it was 18.1%; in the test with HOP-92 NSCLC it was 31.8%. Also, the growth in the test on NCI-H522 lung was 10.7%; in the test with A549/ATCC NSCLC, 10.1%; in the test on 786-0 renal it was 43.4%; in the test with COLO 205 colon, -59.5% (active).
Turning to `O=C(Nc1ccc(Nc2ccncc2)cc1)c1ccc(C(=O)Nc2ccc(Nc3ccncc3)cc2)cc1`, the growth with NCI-H23 lung was 59.2%; in the test with NCI-H226 lung, 68.8%; in the test with NCI-H322M lung, 71.9%; in the test on HOP-62 NSCLC it was 82.1%; in the test with NCI-H460 lung, 88.2%; with HOP-92 NSCLC, 28.9%. In addition, the growth with NCI-H522 lung was 47.4%; in the test with A549/ATCC NSCLC, 69.5%; in the test with 786-0 renal, 84.5%; in the test with COLO 205 colon, 27.7%.
Regarding `CC(CN1CCCCC1)C(=O)c1ccccc1` (stereo not given), the growth in the test with NCI-H23 lung is 101%; in the test with NCI-H226 lung it was 103%; in the test with NCI-H322M lung, 102%; in the test on HOP-62 NSCLC, 103%; in the test with NCI-H460 lung, 105%; in the test on HOP-92 NSCLC, 79%. Moreover, the growth is -57.1% (active) with NCI-H522 lung, 98% in the test on A549/ATCC NSCLC, 105% in the test on 786-0 renal and 108% with COLO 205 colon.
As to `COc1ccc(-c2csc(C3=C(O)CN(C(C)C)C3=N)n2)cc1OC`, the growth in the test on NCI-H23 lung is 101%; in the test with NCI-H226 lung, 84.4%; in the test on NCI-H322M lung it was 91.6%; with HOP-62 NSCLC, 87%; with NCI-H460 lung it was 120%; with HOP-92 NSCLC, 43%. Further, the growth with NCI-H522 lung was 89.1%; with A549/ATCC NSCLC it was 88.7%; in the test with 786-0 renal it was 89.7%; in the test on COLO 205 colon it was 128%.
Consider `COc1ccc(-c2ccc3c(c2)sc2nc(-c4ccc(F)cc4)cn23)cc1`, for which the growth with NCI-H23 lung was 81.1%; in the test on NCI-H226 lung, 80.8%; in the test on NCI-H322M lung, 67.7%; in the test with HOP-62 NSCLC, 66.3%; in the test on NCI-H460 lung it was 15.4%; with HOP-92 NSCLC, 65.8%. Besides, the growth with NCI-H522 lung was 66.1%; in the test with A549/ATCC NSCLC it was 30%; with 786-0 renal, 76.2%; in the test on COLO 205 colon it was 1.69% (active).
